Measured values published in PubChem BioAssay.
Where “and” joins values, the source holds several entries; their conditions need not be identical. Equal values may be shown once. For part of these data: Potency and affinity values are given separately. The source holds several records for some structures; these can differ, active in one and inactive in another. Calls of active or inactive are those of the source. Where a call stands in place of a potency, no number is given. Unless noted, no rule for the calls is given here.

Legend:
[1] = antimalarial activity against Dd2 strain (AID 2302;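 active = growth inhibition above 50% at the single 2 µM test dose, taken to imply half-maximal potency below 2 µM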); settings: P. falciparum Dd2 in RBCs, LDH growth readout, 72 h; at 2 µM; stronger effect = higher value
[2] = human hepatoma cell viability loss – ATP luminescence, cytotoxicity control for P. falciparum antimalarial project, primary screen (AID 2303;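 active = inhibition above 50%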); settings: HepG2 viability, 24-48 h, at 10 µM, stronger effect = higher value
[3] = molecular target: L-lactate dehydrogenase (Plasmodium falciparum (isolate CDC / Honduras)) (UniProt Q27743); test: PfLDH activity inhibition – cell lysate, 3D7 strain, counter-screen for P. falciparum growth inhibition project (AID 2304); settings: P. falciparum 3D7 crude extract, LDH APAD/NBT absorbance; at 2 µM; stronger effect = higher value
L-lactate dehydrogenase (Plasmodium falciparum (isolate CDC / Honduras)), sequence (Q27743 whole entry, looked up): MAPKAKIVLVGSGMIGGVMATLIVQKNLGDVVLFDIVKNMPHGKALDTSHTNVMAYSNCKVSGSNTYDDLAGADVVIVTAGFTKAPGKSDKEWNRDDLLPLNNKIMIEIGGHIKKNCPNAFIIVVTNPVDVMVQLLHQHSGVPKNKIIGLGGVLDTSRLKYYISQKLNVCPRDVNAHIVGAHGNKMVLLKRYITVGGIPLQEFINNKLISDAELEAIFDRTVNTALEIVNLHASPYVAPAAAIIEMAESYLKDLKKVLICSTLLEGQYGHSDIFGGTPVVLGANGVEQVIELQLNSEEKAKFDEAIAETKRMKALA

[4] = inhibition of 3D7 malaria parasite growth – strain 3D7 (AID 2306); settings: P. falciparum 3D7 erythrocytic growth, LDH absorbance, 72 h; at 2 µM; stronger effect = higher value
[5] = molecular target: Calcium-dependent protein kinase 1 (Plasmodium falciparum (isolate 3D7)) (UniProt P62344); test: PfCDPK1 kinase inhibitors, biochemical, TCAMS library (AID 1159585; cut-off not given, nearly all actives have IC50 up to about 0.98 µM;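 also: inhibitors leave more ATP so luminescence rises with inhibition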); settings: recombinant PfCDPK1, Kinase-Glo ATP depletion luminescence
Calcium-dependent protein kinase 1 (Plasmodium falciparum (isolate 3D7)), sequence (P62344 whole entry, looked up): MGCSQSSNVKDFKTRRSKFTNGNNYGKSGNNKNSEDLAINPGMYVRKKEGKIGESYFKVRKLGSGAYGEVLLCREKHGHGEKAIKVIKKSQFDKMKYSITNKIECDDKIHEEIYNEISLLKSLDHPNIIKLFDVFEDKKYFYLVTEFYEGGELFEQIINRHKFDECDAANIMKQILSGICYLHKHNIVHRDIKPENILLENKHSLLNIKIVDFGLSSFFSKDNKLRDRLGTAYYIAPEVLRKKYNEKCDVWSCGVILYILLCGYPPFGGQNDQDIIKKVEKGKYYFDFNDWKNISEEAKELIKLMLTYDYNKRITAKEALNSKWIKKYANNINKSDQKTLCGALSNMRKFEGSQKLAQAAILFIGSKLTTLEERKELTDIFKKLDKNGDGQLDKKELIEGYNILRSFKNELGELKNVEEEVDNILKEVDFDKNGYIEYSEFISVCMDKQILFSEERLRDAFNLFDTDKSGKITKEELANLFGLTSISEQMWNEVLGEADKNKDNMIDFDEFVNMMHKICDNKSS

[6] = molecular target: Plasmodium falciparum protein kinase 6 (PK6, PF3D7_1337100) (UniProt Q8IDW1); test: PfPK6 kinase inhibitors, biochemical, TCAMS library (AID 1159586); settings: recombinant PfPK6, Kinase-Glo ATP depletion luminescence
Plasmodium falciparum protein kinase 6 (PK6, PF3D7_1337100), sequence (Q8IDW1 1-305): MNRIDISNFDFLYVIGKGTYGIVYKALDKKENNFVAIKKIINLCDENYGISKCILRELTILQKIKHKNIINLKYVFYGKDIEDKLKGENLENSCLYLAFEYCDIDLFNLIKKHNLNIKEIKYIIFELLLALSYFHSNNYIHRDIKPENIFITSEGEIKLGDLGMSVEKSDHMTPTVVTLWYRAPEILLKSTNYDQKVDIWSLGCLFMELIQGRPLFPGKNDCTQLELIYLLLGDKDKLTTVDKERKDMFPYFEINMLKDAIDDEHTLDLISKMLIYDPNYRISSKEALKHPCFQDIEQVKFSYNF

[7] = molecular target: Protein kinase 7 (PK7), Plasmodium falciparum 3D7 (PF3D7_0213400) (UniProt Q7YTF7); test: inhibition of Plasmodium PK7 catalytic activity – biochemical, TCAMS antimalarial set, Kinase-Glo luminescence (AID 1159587); settings: recombinant PfPK7, Kinase-Glo ATP depletion luminescence
Protein kinase 7 (PK7), Plasmodium falciparum 3D7 (PF3D7_0213400), sequence (Q7YTF7 1-343): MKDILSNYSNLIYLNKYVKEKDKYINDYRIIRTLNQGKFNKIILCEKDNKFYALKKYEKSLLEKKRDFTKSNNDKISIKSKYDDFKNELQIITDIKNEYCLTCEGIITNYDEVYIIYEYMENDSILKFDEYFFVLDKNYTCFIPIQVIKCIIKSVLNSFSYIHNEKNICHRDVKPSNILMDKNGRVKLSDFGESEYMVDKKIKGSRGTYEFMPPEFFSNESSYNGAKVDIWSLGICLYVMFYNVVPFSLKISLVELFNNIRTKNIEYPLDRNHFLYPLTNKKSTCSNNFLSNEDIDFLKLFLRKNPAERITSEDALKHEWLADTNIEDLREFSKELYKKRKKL

[8] = molecular target: Calcium-dependent protein kinase 4 (Plasmodium falciparum (isolate 3D7)) (UniProt Q8IBS5); test: PfCDPK4 kinase inhibitors, biochemical, TCAMS library (AID 1159588; cut-off not given, nearly all actives have IC50 up to about 0.91 µM); settings: recombinant PfCDPK4, Kinase-Glo ATP depletion luminescence
Calcium-dependent protein kinase 4 (Plasmodium falciparum (isolate 3D7)), sequence (Q8IBS5 whole entry, looked up): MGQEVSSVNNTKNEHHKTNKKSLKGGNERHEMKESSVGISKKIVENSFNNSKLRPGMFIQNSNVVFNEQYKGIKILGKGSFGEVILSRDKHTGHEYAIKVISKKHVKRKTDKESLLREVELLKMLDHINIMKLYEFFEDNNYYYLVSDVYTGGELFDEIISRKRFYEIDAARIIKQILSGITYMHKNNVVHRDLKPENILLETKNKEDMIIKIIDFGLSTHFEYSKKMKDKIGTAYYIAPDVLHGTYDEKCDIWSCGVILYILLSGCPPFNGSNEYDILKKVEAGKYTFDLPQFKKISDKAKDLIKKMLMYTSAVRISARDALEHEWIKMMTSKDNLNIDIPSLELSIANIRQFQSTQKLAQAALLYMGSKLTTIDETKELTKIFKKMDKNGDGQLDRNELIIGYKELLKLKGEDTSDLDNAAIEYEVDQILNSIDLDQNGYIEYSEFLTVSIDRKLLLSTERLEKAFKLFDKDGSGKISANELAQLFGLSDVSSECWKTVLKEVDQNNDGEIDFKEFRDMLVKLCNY

Row | SMILES | growth inhibition [1] | inhibition [2] | inhibition [3] | growth inhibition [4] | outcome [5] | outcome [6] | outcome [7] | outcome [8]
1 | CN(c1cc(NC(=O)c2ccc(F)cc2)ccn1)C1CCN(Cc2cccc(C#N)c2)CC1 | 83% (active) | 73% (active) | 1% (inactive) | 97% (active) | inactive | inactive | inactive | inactive
2 | Cc1csc(-c2ccc3[nH]cc(C4=CCN(C)CC4)c3c2)n1 | 78% (active) | 10% (inactive) | -3% (inactive) | 93% (active) | inactive | inactive | inactive | inactive
3 | O=C1Nc2cccc3c2C1(CCCCCN1CC=C(c2c[nH]c4ccccc24)CC1)CCC3 (stereo not given) | 89% (active) | 2% (inactive) | 3% (inactive) | 94% (active) | inactive | inactive | inactive | inactive
4 | CC(=O)C1(c2ccccc2)CCN(CCC2(c3ccc(Cl)c(Cl)c3)CN(C(=O)C3CCCC3)CCO2)CC1 (stereo not given) | 70% (active) | 11% (inactive) | 1% (inactive) | 88% (active) | inactive | inactive | inactive | inactive
5 | COC(=O)/C=C/c1ccc(CC(C)NCC(O)c2cccc(Cl)c2)cc1 (stereo not given) | 73% (active) | 2% (inactive) | 5% (inactive) | 99% (active) | inactive | inactive | inactive | inactive
6 | CCCCCC(C)C(C)c1cc(O)c2c(c1)O[C@@]1(C(C)C)CC(O)[C@H](C)[C@@H]2C1 (stereo not given in full) | 87% (active) | 1% (inactive) | -3% (inactive) | 93% (active) | inactive | inactive | inactive | inactive
7 | CCCCCc1cc(O)c2c(c1)OC(C)(C)CC2C1=CCN(Cc2cccnc2)CC1 (stereo not given) | 97% (active) | 15% (inactive) | -1% (inactive) | 97% (active) | inactive | inactive | inactive | inactive
8 | Fc1ccc2[nH]cc(CCN3CCC(CNCc4ccccc4)CC3)c2c1 | 94% (active) | 67% (active) | 4% (inactive) | 100% (active) | inactive | inactive | inactive | inactive
9 | COc1ccc(C(=O)[C@H]2C[C@@H]2CN2CC=C(c3c(C)[nH]c4ccccc34)CC2)cc1 | 94% (active) | 16% (inactive) | -6% (inactive) | 96% (active) | inactive | inactive | inactive | inactive
10 | OC(CNC12CC3CC(CC(C3)C1)C2)c1cccc(C(F)(F)F)c1 (stereo not given) | 98% (active) | 16% (inactive) | -3% (inactive) | 97% (active) | inactive | inactive | inactive | inactive
11 | CCCCCSc1cc(O)c(C(CNC)C(C)C)cc1OC (stereo not given) | 99% (active) | 5% (inactive) | -4% (inactive) | 100% (active) | inactive | inactive | inactive | inactive
12 | Oc1ccc(Cl)cc1CN1CCC(CCOC(c2ccccc2)c2ccc(Cl)cc2)CC1 (stereo not given) | 100% (active) | 32% (inactive) | 2% (inactive) | 98% (active) | inactive | inactive | inactive | inactive
13 | O=C(/C=C/c1ccc(Cl)c(Cl)c1)NC1[C@@H]2CC[C@H]1CC(CN1CCC(c3c[nH]c4ccccc34)CC1)C2 (stereo not given in full) | 100% (active) | 31% (inactive) | -2% (inactive) | 100% (active) | inactive | inactive | inactive | inactive
14 | CCC(C)CN1CCC(N(C)c2cc(NC(=O)c3ccc(F)cc3)ccn2)CC1 (stereo not given) | 32% (inactive) | 4% (inactive) | -5% (inactive) | 93% (active) | inactive | inactive | inactive | inactive
15 | O=C(/C=C/c1ccc(Cl)c(Cl)c1)Nc1cccc(CN2CCC(c3c[nH]c4ccccc34)CC2)c1 | 91% (active) | 15% (inactive) | 0% (inactive) | 99% (active) | inactive | inactive | inactive | inactive
16 | COc1nc(N)ncc1C(=O)NC1CN2CCC1CC2 (stereo not given) | 0% (inactive) | 26% (inactive) | -1% (inactive) | 92% (active) | inactive | inactive | inactive | inactive
17 | NC(=O)CN1CC=C(c2c[nH]c3ccc(Br)cc23)CC1 | 0% (inactive) | 30% (inactive) | -12% (inactive) | 83% (active) | inactive | inactive | inactive | inactive
18 | Cc1ccc(CC(C)NCC(O)c2cccc(Cl)c2)cc1F (stereo not given) | 88% (active) | 1% (inactive) | -2% (inactive) | 95% (active) | inactive | inactive | inactive | inactive
19 | N#Cc1c(Cl)cccc1Oc1ccc(S(=O)(=O)N2CCC(CN3CCC(c4c[nH]c5ccccc45)CC3)CC2)cc1 | 67% (active) | 36% (inactive) | 4% (inactive) | 100% (active) | inactive | inactive | inactive | inactive
20 | O=C(/C=C/c1ccc(Cl)c(Cl)c1)N1CCC(CN2CCC(c3c(-c4ccccc4)[nH]c4ccccc34)CC2)CC1 | 99% (active) | 43% (inactive) | -8% (inactive) | 101% (active) | inactive | inactive | inactive | inactive
21 | Cc1c(C)c2c(c(C)c1O)CC[C@](C)(C(=O)NC1CCC(CN3CCC(c4c[nH]c5ccccc45)CC3)CC1)O2 (stereo not given in full) | 98% (active) and 48% (inactive) | 24% (inactive) and 27% (inactive) | -2% (inactive) and 1% (inactive) | 96% (active) and 85% (active) | inactive | inactive | inactive | inactive
22 | O=C(/C=C/c1ccc(Cl)c(Cl)c1)N1CC[C@H]2C[C@H](N3CCC(c4c[nH]c5ccccc45)CC3)CC[C@@H]2C1 | 99% (active) | 31% (inactive) | 0% (inactive) | 100% (active) | inactive | inactive | inactive | inactive
23 | COc1cccc(C2(NC[C@@H](O)[C@H](Cc3ccccc3)NC(=O)c3ccccc3)CCCCC2)c1 | 67% (active) | 14% (inactive) | -2% (inactive) | 97% (active) | inactive | inactive | inactive | inactive

Row | SMILES | growth inhibition [1] | inhibition [2] | inhibition [3] | growth inhibition [4] | outcome [5] | outcome [6] | outcome [7] | outcome [8]
24 | CC[C@H]1CN2CC[C@H]1C[C@H]2[C@H](O)c1cc(Cl)nc2ccc(OC)cc12 | 92% (active) | 0% (inactive) | 2% (inactive) | 101% (active) | inactive | inactive | inactive | inactive
25 | CC(C)CN1CCC(N(C)c2cc(NC(=O)c3cccc(F)c3)ccn2)CC1 | 10% (inactive) | 8% (inactive) | -1% (inactive) | 97% (active) | inactive | inactive | inactive | inactive
26 | CC(Cc1ccc(NC(=O)CCCc2ccccc2)cc1)NCCc1cccc(Cl)c1 (stereo not given) | 3% (inactive) | 12% (inactive) | -5% (inactive) | 94% (active) | inactive | inactive | inactive | inactive
27 | Cn1nc(C(F)(F)F)cc1-c1ccc(C(=O)NC2CCC(CN3CCC(c4c[nH]c5ccccc45)CC3)CC2)s1 (stereo not given) | 97% (active) | 45% (inactive) | -1% (inactive) | 101% (active) | inactive | inactive | inactive | inactive
28 | CC(Cc1ccc(NC(=O)CCNCc2ccccc2)cc1)NCCc1cccc(Cl)c1 (stereo not given) | 100% (active) | 101% (active) | 3% (inactive) | 101% (active) | inactive | inactive | inactive | inactive
29 | CC(=O)C1(c2ccccc2)CCN(CCC2(c3ccc(Cl)c(Cl)c3)CN(C(=O)Nc3cccc(C(F)(F)F)c3)CCO2)CC1 (stereo not given) | 66% (active) | 24% (inactive) | 8% (inactive) | 95% (active) | inactive | inactive | inactive | inactive
30 | CCCc1cc(O)c2c3c(c(=O)oc2c1)CN(C)CC3 | 50% (active) | 12% (inactive) | 0% (inactive) | 98% (active) | inactive | inactive | inactive | inactive
31 | CC(C)CNCc1cccc(-c2ccc(CN(C(=O)NC3CCCCC3)C3CCN(Cc4ccccc4)CC3)cc2)c1 | 51% (active) | 27% (inactive) | -2% (inactive) | 97% (active) | inactive | inactive | inactive | inactive
32 | c1ccc2c(NCCCCCCNc3c4ccccc4nc4ccccc34)c3ccccc3nc2c1 | 80% (active) | 60% (active) | 3% (inactive) | 99% (active) | inactive | inactive | inactive | inactive
33 | Cc1ccc(CC(C)NCC(O)c2cccc(Cl)c2)cc1 (stereo not given) | 64% (active) | -4% (inactive) | -1% (inactive) | 93% (active) | inactive | inactive | inactive | inactive
34 | O=C(C=Cc1cc([N+](=O)[O-])ccc1Cl)NC1CCC(CN2CCC(c3c[nH]c4ccccc34)CC2)CC1 (stereo not given) | 94% (active) | 21% (inactive) | 1% (inactive) | 102% (active) | inactive | inactive | inactive | inactive
35 | Cc1cc(CN2CCN(CCOC(c3ccccc3)c3ccccc3)CC2)ccc1O | 96% (active) | 9% (inactive) | -1% (inactive) | 97% (active) | inactive | inactive | inactive | inactive
36 | CCCCCc1cc(O)c2c(c1)OC(C)(C)c1ccncc1-2 | 57% (active) | -5% (inactive) | -1% (inactive) | 99% (active) | inactive | inactive | inactive | inactive
37 | CN(C)c1cccc(CCNCCc2c[nH]c3ccc(Cl)cc23)c1 | 75% (active) | 19% (inactive) | -6% (inactive) | 94% (active) | inactive | inactive | inactive | inactive
38 | Cc1ccc(-n2nc(C)c3c2NC(=O)CSC3c2ccsc2)cc1 (stereo not given) | 11% (inactive) | -14% (inactive) | 2% (inactive) | 97% (active) | inactive | inactive | inactive | inactive
39 | O=C(NCc1ccccc1)c1nn(CCCN2CCC3(CC2)C(=O)NCN3c2ccccc2)cc1-c1ccc(Cl)c(Cl)c1 | 21% (inactive) | 6% (inactive) | -5% (inactive) | 88% (active) | inactive | inactive | inactive | inactive
40 | O=C(NC1CCC(CN2CCC(c3c[nH]c4ccccc34)CC2)CC1)c1cc(-c2cccc(Cl)c2)n(-c2ccc(Cl)cc2Cl)n1 (stereo not given) | 25% (inactive) | 53% (active) | -5% (inactive) | 81% (active) | inactive | inactive | inactive | inactive
41 | CC(C)CNCc1cccc(-c2ccccc2CN(C(=O)Nc2ccccc2)C2CCN(Cc3ccccc3)CC2)c1 | 68% (active) | 36% (inactive) | -2% (inactive) | 100% (active) | inactive | inactive | inactive | inactive
42 | CO/C(=C\C=C\c1cc2cc(Cl)c(Cl)cc2[nH]1)C(=O)N[C@H]1CN2CCC1CC2 | 36% (inactive) | 43% (inactive) | -2% (inactive) | 82% (active) | inactive | inactive | inactive | inactive
43 | O=C(/C=C/c1ccc(Cl)c(Cl)c1)NCCCCCN1C2CCC1CC(c1c[nH]c3ccccc13)C2 (stereo not given) | 4% (inactive) | 54% (active) | -1% (inactive) | 98% (active) | inactive | inactive | inactive | inactive
44 | Oc1cc2c(cc1CN1CCN(Cc3ccccc3)CC1)CCC2 | 92% (active) | 1% (inactive) | 0% (inactive) | 98% (active) | inactive | inactive | inactive | inactive
45 | CS(=O)(=O)Nc1ccc2[nH]cc(C3CCN(CC4CCC(NC(=O)/C=C/c5ccccc5Cl)CC4)CC3)c2c1 (stereo not given) | 7% (inactive) | 12% (inactive) | 2% (inactive) | 96% (active) | inactive | inactive | inactive | inactive
